Inconclusive results are not listed. Active and inactive are the calls of the source. Calls come from the whole dose curve; as a rule, active = well fitted activation curve with a large enough effect; inconclusive = small, poorly fitted or top-dose-only effect, or effect the other way; inactive = flat fitted curve, though single readings scatter.
Experiment: qHTS Assay for Identification of Small Molecule Agonists for Thrombopoietin (TPO) Signaling Pathway (AID 917)
Conditions: TPO signaling pathway reporter cells, agonist qHTS, stimulated with TPO at its EC50; series mostly up to 38.5 µM; activity, positive = activation: at the top concentration
Protocol: NIH Molecular Libraries Screening Centers Network [MLSCN]
NIH Chemical Genomics Center [NCGC]
The thrombopoietin (TPO) signaling pathway was assayed in murine Ba/F3 cells stably transfected with the human TPO receptor and a luciferase reporter gene controlled by the Glycoprotein IIb promoter (provided by Axxam). BaF3 cells are an IL-3-dependent pro B cell line that upon TPO stimulation, undergo cell division and induce the megakaryocyte marker, Glycoprotein IIb. The assay was screened at the EC50 of TPO (26 pM) to identify activators of the pathway.
NCGC Assay Protocol Summary:
Cells were maintained at 37 C and 5% CO2in RPMI with 10% fetal bovine serum, 0.5 ng/mL murine IL-3, 100U/ml penicillin and 100 ug/ml streptomycin. Prior to plating, cells were incubated overnight in medium without IL-3. Cells were plated at 250 cells/5uL/well into white solid 1536-well plates, 23 nL of compounds were delivered by a pin tool, and 1 uL of TPO (26 pM final concentration in IL-3 deficient medium) was added. Following 24 hrs of incubation at 37 C and 5% CO2, 4 uL of Steadylite detector mix (PerkinElmer) was added, the plates incubated at room temperature for 10 min and luminescence was measured for 10 s and 2X binning by a ViewLux detector (Perkin Elmer).
% is set by controls: 0 for no effect and ±100 for the full control effect.

Row | SMILES | activity, positive = activation
1 | O=c1[nH]c(=O)n([C@H]2C[C@H](O)[C@@H](CO)O2)cc1Br | -7.47% (inactive)
2 | O=C(O)CP(=O)(O)O | -12% (inactive)
3 | C[N+](C)(C)CCOC(=O)CCC(=O)OCC[N+](C)(C)C | 7.67% (inactive)
4 | CCCCNc1ccc(C(=O)OCCN(C)C)cc1 | -0.297% (inactive)
5 | CCN(CC)CC(=O)Nc1c(C)cccc1C | -4.17% (inactive)
6 | CC(C)[N+](C)(CCOC(=O)C1c2ccccc2Oc2ccccc21)C(C)C | -24.2% (inactive)
7 | NCCCNCCSP(=O)(O)O | -6.02% (inactive)
8 | OCCN1CCN(CCCN2c3ccccc3C=Cc3ccccc32)CC1 | -27.8% (inactive)
9 | CCc1c(C)[nH]c2c1C(=O)C(CN1CCOCC1)CC2 (stereo not given) | -14.2% (inactive)
10 | N[C@@H](COP(=O)(O)O)C(=O)O | -12.3% (inactive)
11 | C(=C\c1ccccc1)/CN1CCN(C(c2ccccc2)c2ccccc2)CC1 | -15.7% (inactive)
12 | CN1CCN(C2=Nc3ccccc3Oc3ccc(Cl)cc32)CC1 | -7% (inactive)
13 | CN(C)C(=O)Oc1ccc[n+](C)c1 | -10.8% (inactive)
14 | CCOC(=O)c1cnc2c(cnn2CC)c1NN=C(C)C | -14.2% (inactive)
15 | CCn1nc(C(=O)O)c(=O)c2cc3c(cc21)OCO3 | 0.423% (inactive)
16 | NC(N)=NC(=O)Cc1c(Cl)cccc1Cl | 1.1% (inactive)
17 | Cc1scc2c1N(C(=O)CN1CCN(C)CC1)c1ccccc1NC2=O | 2.2% (inactive)
18 | CCCN(CCC)CCc1cccc2c1CC(=O)N2 | 13.2% (inactive)
19 | CC(C)NNC(=O)c1ccncc1 | -2.2% (inactive)
20 | CC1=NS(=O)(=O)c2cc(Cl)ccc2N1 | 12.3% (inactive)

Row | SMILES | activity, positive = activation
21 | COc1cc(Cc2cnc(N)nc2N)cc(OC)c1OC | -16.2% (inactive)
22 | Nc1nc(N)c2nc(-c3ccccc3)c(N)nc2n1 | -19.6% (inactive)
23 | O=C(O)CN(CCN(CC(=O)O)CC(=O)O)CCN(CC(=O)O)CC(=O)O | -9.21% (inactive)
24 | Cc1ccc(S(=O)(=O)NC(=O)NN2CCCCCC2)cc1 | 0.797% (inactive)
25 | CN(C)CC/C=C1\c2ccccc2COc2ccccc21 | 1.9% (inactive)
26 | Cc1nc2c([nH]1)c(=O)n(C)c(=O)n2Cc1ccco1 | -25.1% (inactive)
27 | O=C(O)CN(CCOCCOCCN(CC(=O)O)CC(=O)O)CC(=O)O | -17.1% (inactive)
28 | CC(=O)Oc1cc(C(C)C)c(OCCN(C)C)cc1C | -24.7% (inactive)
29 | O=C(O)CCCCCCCC(=O)O | 4.38% (inactive)
30 | O=C1CC2(CCCC2)CC(=O)N1CCCCN1CCN(c2ncccn2)CC1 | -4.91% (inactive)
31 | CN(C)CCOC(=O)COc1ccc(Cl)cc1 | -7.33% (inactive)
32 | Cc1ccc(=O)n(-c2ccccc2)c1 | -2.5% (inactive)
33 | CN(C(=O)CCCOc1ccc2[nH]c(=O)ccc2c1)C1CCCCC1 | -24.8% (inactive)
34 | COc1ccc(CN(CCN(C)C)c2ccccn2)cc1 | -18.7% (inactive)
35 | Brc1c(NC2=NCCN2)ccc2nccnc12 | -24% (inactive)
36 | NC(=O)N1c2ccccc2C=Cc2ccccc21 | -3.96% (inactive)
37 | CCN1CCc2nc(N)oc2CC1 | 6.3% (inactive)
38 | O=C(CCNNC(=O)c1ccncc1)NCc1ccccc1 | -4.1% (inactive)
39 | CCN(CC)CCNC(=O)c1cc(S(C)(=O)=O)ccc1OC | -9.92% (inactive)
40 | FC(F)(F)c1ccccc1-n1ccnc1 | -7.58% (inactive)
